Screens deposited in PubChem BioAssay by National Center for Advancing Translational Sciences (NCATS).
An excerpt weighted towards active compounds, which were near 9% of everything screened.
JMJD2A Tudor inh: blocks the human JMJD2A Tudor domain | O75164 | AlphaScreen JMJD2A-Tudor / H3K4me3 peptide binding | Potency, µM (highest dose often 114 µM), actives largely listed as inhibitors | actives 4.4% (n = 390,000) | AID 504339; further: nearly all actives have a fitted effect of over 50% in size
Target sequence (O75164 whole entry, looked up, the tested form may be a part): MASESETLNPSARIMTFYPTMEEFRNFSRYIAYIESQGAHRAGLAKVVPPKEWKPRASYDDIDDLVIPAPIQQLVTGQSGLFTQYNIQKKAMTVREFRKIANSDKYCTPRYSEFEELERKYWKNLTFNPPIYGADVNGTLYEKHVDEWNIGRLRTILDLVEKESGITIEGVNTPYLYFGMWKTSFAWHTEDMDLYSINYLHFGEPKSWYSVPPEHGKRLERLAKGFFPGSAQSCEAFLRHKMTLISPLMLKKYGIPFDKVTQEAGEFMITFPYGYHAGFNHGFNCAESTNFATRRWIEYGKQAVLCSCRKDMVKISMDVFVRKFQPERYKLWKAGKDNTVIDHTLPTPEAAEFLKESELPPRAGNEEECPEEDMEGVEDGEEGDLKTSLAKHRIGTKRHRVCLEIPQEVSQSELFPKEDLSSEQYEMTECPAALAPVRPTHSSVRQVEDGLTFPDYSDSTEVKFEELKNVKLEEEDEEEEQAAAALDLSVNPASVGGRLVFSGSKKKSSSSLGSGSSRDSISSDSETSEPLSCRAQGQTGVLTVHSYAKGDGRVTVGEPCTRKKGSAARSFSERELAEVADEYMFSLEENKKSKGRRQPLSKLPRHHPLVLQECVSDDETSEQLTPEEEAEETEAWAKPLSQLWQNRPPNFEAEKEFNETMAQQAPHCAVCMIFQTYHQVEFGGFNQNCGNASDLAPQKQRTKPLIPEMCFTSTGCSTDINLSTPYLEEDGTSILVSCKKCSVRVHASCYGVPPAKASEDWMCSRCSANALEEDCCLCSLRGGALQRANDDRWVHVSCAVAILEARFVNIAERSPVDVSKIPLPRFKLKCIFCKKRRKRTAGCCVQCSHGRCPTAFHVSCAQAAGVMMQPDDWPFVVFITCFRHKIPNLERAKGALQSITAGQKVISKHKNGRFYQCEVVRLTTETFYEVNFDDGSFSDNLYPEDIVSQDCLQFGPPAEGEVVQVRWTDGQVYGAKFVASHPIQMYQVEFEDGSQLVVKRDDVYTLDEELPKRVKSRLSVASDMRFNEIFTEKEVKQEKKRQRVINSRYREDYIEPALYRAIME
HP1b chromo inh: blocks HP1-beta chromodomain binding to methylated histone tails. P83916. AlphaScreen HP1-beta / biotin-H3K9me3 peptide binding. Potency, µM (series often up to 114 µM), usual class: inhibitors. actives 0.56% (n = 390,000). AID 540317; further: nearly all actives have a fitted effect of over 70% in size
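HP1-beta protein (50 nM final) preincubated 30 min at room temperature with biotinylated H3(1-18)K9me3 peptide (50 nM) in PBS pH 7.4, 0.01% Tween-20, then compound added for 30 min. AlphaScreen streptavidin donor/nickel chelate acceptor beads (10 ug/mL final), 30 min dark, luminescence read.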
BAZ2B block: inhibitors of human BAZ2B bromodomain | Potency, µM (doses to about 114 µM), usual class: inhibitors | Q9UIF8 | AlphaScreen BAZ2B-H3K14Ac peptide displacement | actives 4.4% (n = 360,000); further: nearly all actives have a fitted effect of over 60% in size
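Compounds, titrated to a top concentration of 110 uM, were incubated 30 min at room temperature with preformed BAZ2B/acetyl-K14 H3 peptide complex (50 nM each). Proximity signal was measured by AlphaScreen after 20 min with beads.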
PLK1 PBD inh: blocks phosphopeptide binding to human PLK1 polo-box domain; P53350; Plk1 PBD binding of FITC phosphopeptide, fluorescence polarization; Potency, µM, hits mostly inhibitors; actives 2.8% (n = 360,000); AID 720504; further: series mostly up to about 57 µM; nearly all actives have a fitted effect of over 65% in size
G9a block: blocks human histone lysine methyltransferase G9a. Q96KQ7. G9a H3K9 monomethylation, AlphaScreen, 2 h. Potency, µM (highest dose often 102 µM), most hits filed as inhibitors. actives 8.8% (n = 350,000); further: nearly all actives have a fitted effect of over 75% in size
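Quantitative HTS format: methyltransferase activity on a biotin-tagged H3K9 peptide is measured by AlphaScreen, using a rabbit anti-monomethyl-H3K9 antibody with streptavidin donor and anti-IgG acceptor beads. Final levels are 20 nM enzyme, 500 nM peptide, 20 uM SAM; 2 h RT.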
ALOX12 inh: blocks human arachidonate 12S-lipoxygenase. purified 12hLO, xylenol orange hydroperoxide absorbance. Potency, µM (titrated, usually from 108 µM), hits mostly inhibitors. actives 1.1% (n = 580,000). AID 1671190
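Purified human 12hLO (150 nM final) in 25 mM Hepes, 0.01% Triton X-100, pH 7.0 was preincubated 15 min at room temperature with compound. Then 40 uM arachidonic acid was added, 30 min. Hydroperoxide was read by Fe-XO absorbance ratio 573/405 nm.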
TbPYK confirm: confirmation of Trypanosoma brucei pyruvate kinase inhibitors | shares compounds with PLK1 PBD inh | recombinant TbPYK, Kinase-Glo ATP luminescence | Potency, µM (doses to about 76.9 µM), most hits filed as inhibitors | actives 67% (n = 890); further: nearly all actives have a fitted effect of over 70% in size
TbPYK ADP-Glo: TbPYK inhibition, orthogonal confirmation. shares compounds with PLK1 PBD inh. recombinant TbPYK, ADP-Glo luminescence, 60 min. Potency, µM (top dose mostly 76.9 µM), usual class: inhibitors. actives 62% (n = 890). AID 720584; further: nearly all actives have a fitted effect of over 75% in size
Of the large screens only hits and unclear results are named; the others gave an inactive call (follow-up assays come after a bar, where shown). The call rests on the fitted dose curve; in most records, active means well fitted curve in the direction sought with a large enough effect; inconclusive means small, poorly fitted or top-dose-only effect, or another doubt; inactive means no such curve, though single readings can be large; an effect the other way counts as inactive or inconclusive.

Nc1c(C(=O)Nc2ccccc2C(F)(F)F)nnn1-c1ccccc1	none (no result: JMJD2A Tudor inh, HP1b chromo inh, BAZ2B block, PLK1 PBD inh, G9a block)
O=C(c1ccc(N2CCN(C3CC(=O)N(c4ccc(F)cc4)C3=O)CC2)cc1)c1cccnc1 (stereo not drawn)	none (no result: JMJD2A Tudor inh, HP1b chromo inh, PLK1 PBD inh, ALOX12 inh)
CCOC(=O)N1CCC(N2C(=O)c3ccccc3C2Nc2ccccc2C)CC1 (stereo not drawn)	G9a block inconclusive
O=C(Nc1ccccc1N1CCOCC1)c1ccc2nc[nH]c2c1	none
Cc1ccc(CNC(=O)C2CCN(S(=O)(=O)c3cccs3)CC2)o1	G9a block 8.9µM | TbPYK confirm inconclusive | TbPYK ADP-Glo inconclusive
Cc1cc(Cl)ccc1NC(=S)NC(C)(C)C	none
CCc1cccc(CC)c1NC(=S)NCCc1ccc(O)c(O)c1	JMJD2A Tudor inh inconclusive, G9a block inconclusive, ALOX12 inh inconclusive (no result: BAZ2B block)
CC(C)Oc1cccc(C(=O)Nc2ccc3oc(-c4cccc(Cl)c4)nc3c2)c1	none (no result: PLK1 PBD inh)
Cc1ccc(NC(=O)CCS(=O)(=O)c2cc3[nH]c(=O)c(=O)[nH]c3cc2C)cc1	none
COc1ccccc1-n1c(=S)[nH]c2c(sc(=S)n2-c2ccccc2C)c1=O	JMJD2A Tudor inh 79µM, HP1b chromo inh inconclusive, PLK1 PBD inh 27µM, G9a block inconclusive | TbPYK confirm 5µM | TbPYK ADP-Glo 14µM
O=C(C1=C[C@@H](c2ccc(Br)cc2)C[C@@H](OCc2ccc(CO)cc2)O1)N1CCN(Cc2ccccc2)CC1	BAZ2B block inconclusive, G9a block inconclusive (no result: ALOX12 inh)
CCCCCC(=O)N1CCN(CCN=CC2=C(O)CC(c3ccc(OC)c(OC)c3)CC2=O)CC1 (stereo not drawn)	G9a block inconclusive
O=C1C2C(C(=O)N1/N=C/c1ccc(N3CCCCC3)o1)C1C=CC2C12CC2 (stereo not drawn)	G9a block inconclusive, ALOX12 inh inconclusive | TbPYK confirm 28µM | TbPYK ADP-Glo 32µM
Cc1c([N+](=O)[O-])cc(N2C(=O)C=CC2=O)cc1[N+](=O)[O-]	JMJD2A Tudor inh 22µM, HP1b chromo inh 35µM, PLK1 PBD inh 2.7µM (no result: BAZ2B block, G9a block, ALOX12 inh) | TbPYK confirm 4µM | TbPYK ADP-Glo 7.9µM
CCc1sc(C(=O)N2CC=C(c3ccccc3)CC2)cc1C	none (no result: JMJD2A Tudor inh, HP1b chromo inh, BAZ2B block, PLK1 PBD inh, G9a block)
O=C(CCn1ccn2nc3c(c2c1=O)CCCC3)Nc1ccc(Oc2ccccc2)cc1	none (no result: JMJD2A Tudor inh, HP1b chromo inh, BAZ2B block, PLK1 PBD inh, G9a block)
CC1(C)CC(=O)C(=Cc2cn(-c3ccccc3)nc2-c2ccccc2)C(=O)C1	PLK1 PBD inh 1.2µM (no result: BAZ2B block, G9a block) | TbPYK confirm 10µM | TbPYK ADP-Glo inconclusive
N#Cc1c(-c2ccc(F)cc2)cc(-c2cccnc2)nc1N	none
COc1ccccc1-n1c(=S)[nH]c2c(sc(=S)n2-c2ccccc2)c1=O	JMJD2A Tudor inh inconclusive | TbPYK confirm 32µM | TbPYK ADP-Glo 18µM
Oc1ccc(C(=S)N2CCN(Cc3ccccc3)CC2)cc1	JMJD2A Tudor inh inconclusive, HP1b chromo inh inconclusive, PLK1 PBD inh 2.7µM, G9a block 2.2µM | TbPYK confirm 16µM | TbPYK ADP-Glo 32µM
CCN(CC)c1ccc(C(=O)N2CCN(Cc3ccccc3)CC2)cc1	JMJD2A Tudor inh inconclusive, PLK1 PBD inh inconclusive, G9a block inconclusive
CC1=CC(=Nc2c(C)n(C)n(-c3ccccc3)c2=O)C=C(C)C1=O	HP1b chromo inh inconclusive, G9a block 40µM, ALOX12 inh inconclusive | TbPYK confirm inactive | TbPYK ADP-Glo inactive
CCN(CC)c1ccc(C(=C2C=CC(=[N+](CC)CC)C=C2)c2ccccc2)cc1	JMJD2A Tudor inh 16µM, HP1b chromo inh 10µM, PLK1 PBD inh 3.8µM, ALOX12 inh 22µM (no result: BAZ2B block, G9a block) | TbPYK confirm 35µM | TbPYK ADP-Glo inconclusive
O=C(O)/C=C/C(=O)c1ccc2c(c1)CCc1ccccc1-2	BAZ2B block inconclusive, PLK1 PBD inh 6µM | TbPYK confirm 13µM | TbPYK ADP-Glo 16µM
Cc1ccc(C(=O)CSc2nnc(-c3ccccc3N)n2C)cc1C	none
CC(C)CCNC(=O)NC(=O)CSc1ccc(S(=O)(=O)N2CCOCC2)cn1	PLK1 PBD inh inconclusive, G9a block 1.6µM, ALOX12 inh inconclusive | TbPYK confirm 16µM | TbPYK ADP-Glo 14µM
COc1ccccc1CC(=O)OCC(=O)N1CCN(c2ccc(F)cc2)CC1	none (no result: BAZ2B block, G9a block)
Cc1nnc2sc(-c3ccncc3)nn12	none
CCOc1cc(OCC)cc(C(=O)NCCCN2CCOCC2)c1	BAZ2B block inconclusive
Cc1ccc(NC(=O)c2sccc2C)nc1	none (no result: G9a block) | TbPYK confirm inconclusive | TbPYK ADP-Glo inactive
Cc1c(N2C(=O)/C(=C\c3ccccc3O)SC2=S)c(=O)n(-c2ccccc2)n1C	JMJD2A Tudor inh 18µM, HP1b chromo inh inconclusive, PLK1 PBD inh 1.7µM, G9a block 1.8µM, ALOX12 inh inconclusive | TbPYK confirm 4.5µM | TbPYK ADP-Glo 7.9µM
Oc1ccc(C2C[C@H]3CC[C@@H]2C3)cc1O (stereo partly drawn)	JMJD2A Tudor inh 20µM, HP1b chromo inh 79µM, BAZ2B block inconclusive, PLK1 PBD inh inconclusive, G9a block 1µM, ALOX12 inh inconclusive | TbPYK confirm 10µM | TbPYK ADP-Glo 14µM
CCn1c(=O)cc(N2CCCCC2)[nH]c1=O	none
CCN(CC(=O)Nc1ccc(OC)cc1)C(=O)c1ccc2c(c1)NC(=O)C(C)S2 (stereo not drawn)	ALOX12 inh inconclusive | TbPYK confirm 28µM | TbPYK ADP-Glo 35µM
NC(=O)CSc1nnc(-c2cccc(S(=O)(=O)N3CCOCC3)c2)n1C1CCCCCC1	JMJD2A Tudor inh inconclusive, PLK1 PBD inh 3µM | TbPYK confirm inactive | TbPYK ADP-Glo inactive
CCOC(=O)C1C(=O)CC(C)(O)C(C(=O)OCC)C1c1ccc(Br)o1 (stereo not drawn)	G9a block inconclusive, ALOX12 inh inconclusive | TbPYK confirm inconclusive | TbPYK ADP-Glo inactive
CCOC(=O)CN1C(=O)C(O)(CC(=O)c2ccc3c(c2)CCCC3)c2ccccc21 (stereo not drawn)	G9a block inconclusive
Cc1noc(NS(=O)(=O)c2ccc(NC(=O)CSc3nc4c(cc3C#N)CCC4)cc2)c1C	JMJD2A Tudor inh 25µM, BAZ2B block inconclusive, PLK1 PBD inh inconclusive, G9a block 7.1µM | TbPYK confirm inconclusive | TbPYK ADP-Glo 32µM
Cc1ccccc1-c1nc(N2CCNCC2)c2ccccc2n1	none (no result: JMJD2A Tudor inh, HP1b chromo inh, BAZ2B block, PLK1 PBD inh)
Cc1ccc(NC(=O)CSc2nnc(-c3ccncc3)s2)cc1	none
CCOc1ccc(NC(=O)CN(C)C(=O)c2ccc3c(c2)S(=O)(=O)N=C2CCCCCN23)cc1OCC	none (no result: BAZ2B block, G9a block)
CCCCOc1ccc(S(=O)(=O)Nc2cc(OC)ccc2OC)cc1	none
